# The list is not random: actives were taken first. Their share in the collection is about 9.2%.
# USP8 inh – blocks human USP8 ubiquitin-rhodamine cleavage | P40818 | purified USP8, Ub-rhodamine cleavage fluorescence, 30 min | inhibition, % at 20 µM | actives 4.2% (n = 47,000) | AID 1645853
# USP7 inh – human USP7 deubiquitinase inhibition; Q93009; purified USP7, Ub-rhodamine cleavage fluorescence; inhibition, % at 20 µM; actives 0.3% (n = 47,000)
# UCHL1 block – blocks human UCHL1 ubiquitin-rhodamine cleavage; P09936; purified UCHL1, Ub-rhodamine cleavage fluorescence; inhibition, % at 20 µM; actives 0.2% (n = 47,000)
# USP17 block – inhibitors of human USP17 deubiquitinase; A8MUK1; purified USP17, Ub-rhodamine cleavage fluorescence, 3 h; inhibition, % at 50 µM; actives 6.5% (n = 47,000)
# OTUD3 block – human OTUD3 deubiquitinase inhibition | Q5T2D3 | purified OTUD3, Ub-rhodamine fluorescence, 2 h | inhibition, % at 25 µM | actives 0.7% (n = 47,000) | AID 1645858
# USP10 inh – inhibitors of human USP10 deubiquitinase; inhibition, % at 20 µM; actives 1.1% (n = 47,000); purified USP10, Ub-rhodamine fluorescence, 60 min
# Target sequence (Q14694 whole entry, looked up): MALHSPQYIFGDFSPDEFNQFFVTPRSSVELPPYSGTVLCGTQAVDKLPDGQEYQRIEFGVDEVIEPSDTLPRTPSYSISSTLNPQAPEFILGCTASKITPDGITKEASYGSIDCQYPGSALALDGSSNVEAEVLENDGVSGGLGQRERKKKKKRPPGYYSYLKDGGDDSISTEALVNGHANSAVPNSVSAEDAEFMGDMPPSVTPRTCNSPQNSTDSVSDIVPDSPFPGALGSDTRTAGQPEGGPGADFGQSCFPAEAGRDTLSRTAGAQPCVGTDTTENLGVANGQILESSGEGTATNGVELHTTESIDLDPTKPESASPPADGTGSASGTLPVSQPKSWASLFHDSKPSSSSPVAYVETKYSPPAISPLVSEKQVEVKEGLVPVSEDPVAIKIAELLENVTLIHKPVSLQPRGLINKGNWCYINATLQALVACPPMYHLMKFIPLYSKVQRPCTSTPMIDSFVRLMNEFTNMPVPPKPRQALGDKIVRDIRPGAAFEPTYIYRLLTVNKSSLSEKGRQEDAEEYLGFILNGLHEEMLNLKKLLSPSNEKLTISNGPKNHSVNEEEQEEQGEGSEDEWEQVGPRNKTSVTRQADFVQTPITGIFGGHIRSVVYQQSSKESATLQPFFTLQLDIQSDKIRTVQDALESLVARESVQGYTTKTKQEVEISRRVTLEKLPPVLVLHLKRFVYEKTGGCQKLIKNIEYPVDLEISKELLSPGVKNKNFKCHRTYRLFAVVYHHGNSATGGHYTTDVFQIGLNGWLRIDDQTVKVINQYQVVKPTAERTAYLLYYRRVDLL
# * marks the source's active call; other numbers are inactive results; . = no result shown. Rule as the data show it: active = inhibition above about 30%; inactive = the rest.
SMILES,USP8 inh,USP7 inh,UCHL1 block,USP17 block,OTUD3 block,USP10 inh
CC(C)(C)c1ccc(Cn2nnc3c(=O)[nH]c(C4CCN(S(=O)(=O)c5ccc(S(=O)(=O)NC6CCCC6)cc5)CC4)nc32)cc1,-176,0,-3,16,7,29
O=C(COc1ccc(F)cc1)Nc1cc(F)c2nc(N3CCOCC3)ccc2c1,41*,-17,-14,51*,-14,-11
O=C(CCCC(=O)c1ccccc1)Nc1ccc(F)cc1Cl,35*,-4,3,30*,10,7
O=C1NC2(CCN(Cc3ccccc3F)CC2)N=C1c1cccc(F)c1,-3,0,1,-7,-7,0
Cc1sc(NC(=O)CN2CCCC2)nc1-c1ccc2c(c1)CCN2S(=O)(=O)c1ccccc1,10,1,-1,39*,-8,-5
CSc1cccc(NC(=O)C2C3C=CC4(O3)C2C(=O)N(Cc2ccc(C)cc2)C4C(=O)NC2CCCCC2)c1 (configuration not stated),20,-3,4,50*,9,8
CC(=O)c1ccc(NC(=O)Cn2nc(-c3ccccc3)cc(NC(=O)C(C)C)c2=O)cc1,-4,3,1,-21,-12,-3
COc1ccc(OC)c(CCNCc2c(C(=O)O)c(C)n(Cc3ccc(F)cc3)c2C)c1,-135,-27,-1,-6,-7,-2
Cc1cccc(CNC(=O)c2cccc(-c3cnc(N4CCCC4)nc3)c2)c1,-3,1,1,-3,0,6
CCCCN1CC(C(=O)Nc2ccc(C(=O)Nc3cccc(Br)c3)cc2)CC1=O (configuration not stated),-15,1,2,24,-6,0
O=C1c2[nH]nc(-c3ccccc3O)c2C(c2ccc(F)cc2)N1Cc1ccco1 (configuration not stated),71*,9,12,39*,13,18
Cc1ccc(-c2c3c4n(c(-c5ccc(Cl)cc5)cn4c2C(=O)Nc2ccccc2Cl)CCCC3)cc1,43*,-6,4,20,13,-3
COc1ccc(-c2nn(-c3ccccc3)c3[nH]c(=O)c(CNC4CCCC4)cc23)cc1,26,5,-9,-22,-48,-8
COc1cccc(NC(=O)Cn2cnc3c(c(C)c(C)n3-c3ccccc3)c2=O)c1,20,3,6,1,0,13
CNc1nccc(N2CCC(CC(=O)NC3CCCC3)CC2)n1,-8,2,-1,2,6,-4
Cc1ccccc1Cn1nc(C)c(NC(=O)c2c(C)nn(C(F)F)c2C)c1C,5,3,0,2,4,1
Cc1ccc(-c2cc(C(F)F)n3ncc(C(=O)Nc4ccc(O)cc4)c3n2)cc1,60*,14,8,35*,9,44*
COCCn1c(=O)[nH]c(=O)c2c3c(cnc21)C(=O)CC(c1ccc(F)cc1)C3 (configuration not stated),68*,-7,-1,-28,-5,9
Cc1cc(F)ccc1NC(=O)C1CCN(c2nc3nc[nH]c(=O)c3s2)CC1,-7,-1,-6,0,-22,-1
CC(=O)Nc1cccc(NC(=O)Cn2ccc3cc(Br)ccc32)c1,2,13,-1,61*,33*,10
O=C(CCc1ccccc1)Nc1cc(F)c2nc(N3CCOCC3)ccc2c1,46*,-5,-2,16,8,-2
COc1ccc(OC)c(NC(=O)CNC(=O)c2cc3c(OC)cccc3[nH]2)c1,30*,9,-1,64*,23,2
C[C@H](NC(=O)c1ccccc1F)c1nc2cc(-c3ccccc3F)ncn2n1,1,2,0,5,-4,6
O=C(CNC(=O)c1ccc2nc(-n3cccc3)sc2c1)NCc1ccco1,76*,7,2,-11,-15,-5
O=C(Nc1ccc(-n2cncn2)cc1)c1ccccc1N1CCOCC1,-1,-2,0,-24,-4,-1
SMILES,USP8 inh,USP7 inh,UCHL1 block,USP17 block,OTUD3 block,USP10 inh
O=C(/C=C/c1ccc(Br)cc1)N1CCc2ccccc2C1,28,6,0,35*,2,3
N#Cc1cccc(NC(=O)Nc2cccn(Cc3ccc(F)cc3)c2=O)c1,91*,-1,8,74*,4,20
COc1ccc(CCNC(=O)CCCn2c(SCC(=O)NCc3ccco3)nc3ccccc3c2=O)cc1OC,-6,-5,-1,33*,37*,5
O=C(Nc1ccc(NS(=O)(=O)c2ccc3c4c(cccc24)CC3)cc1)c1ccccc1,43*,3,0,50*,2,-4
c1csc(-c2nc(Nc3ccc4c(c3)CCC4)c3ccccc3n2)c1,57*,6,-1,71*,-23,-2
COc1ccc(-c2onc(C)c2C)cc1S(=O)(=O)NCc1ccc(F)cc1,11,4,5,-3,2,58*
COCCN(Cc1cc2cc(C)ccc2[nH]c1=O)S(=O)(=O)c1ccc(Cl)cc1,-28,0,0,33*,5,0
CCOc1cccc2nnc(NC(=O)Nc3ccccc3CC)n12,13,4,2,56*,0,-1
O=C(NCC(c1ccc(Cl)cc1)N1CCOCC1)c1cc(-c2ccccc2)on1 (configuration not stated),12,0,4,10,7,-2
COc1ccc(CCNC(=O)CCCCn2c(=O)c3ccccc3n(Cc3cccc(Cl)c3)c2=O)cc1OC,3,7,5,34*,18,1
CC(=O)N1CCC(C(=O)Nc2ccc(N3CCOCC3)cc2)CC1,-43,-3,-8,-8,-8,-9
COc1cc(C2CC(=O)Nc3nc(-c4ccccc4)[nH]c(=O)c32)cc(OC)c1O (configuration not stated),9,24,8,82*,47*,19
O=C(c1ccc(F)cc1)N1CCN(Cc2nnnn2-c2ccccc2)CC1,-38,-2,-3,-6,-2,2
Cc1ccc(C(O)Cn2cc(C(=O)Nc3cccc(C)c3)nn2)cc1 (configuration not stated),7,7,2,80*,-1,5
Cc1cc(C)nc(N2CCC(N(Cc3cccnc3)C(=O)c3cccc(C#N)c3)CC2)n1,-6,1,-1,-13,4,-8
CN1[C@@H](CCC(=O)N2CCCC2)CNC(=O)[C@@H]2[C@H]1CCN2Cc1csnn1,1,3,2,-40,10,1
COc1ccc2[nH]c(=O)c(CN(CCCN3CCOCC3)C(=O)Nc3ccccc3Cl)cc2c1,1,0,4,.,2,-3
Clc1cccc(-n2cc(-c3ccccc3)c3c(NCc4ccccn4)ncnc32)c1,5,7,4,70*,7,-1
